Source: PubChem BioAssay
An excerpt weighted towards active compounds, which were near 4.6% of everything screened.
tim10-1 inh = inhibits growth of tim10-1 mutant yeast; AID 463190; 330,000 compounds, 2.2% hits; inhibition, % at 20 µM; S. cerevisiae tim10-1 ts strain growth, BacTiter-Glo, 24 h;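 active = inhibition of at least 40%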;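 also: mutant grown at 25 °C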
PfHsp90 yeast 2 = reduces growth (ATP signal) of yeast expressing P. falciparum Hsp90; S. cerevisiae expressing PfHsp90, BacTiter-Glo ATP, 48 h; yeast lacking PDR1 and PDR3 efflux regulators; AID 504621; inhibition, % at 9.4 µM; 310,000 compounds, 0.32% hits;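 active = every replicate shows inhibition above about 80%, whatever the replicate mean, limit read from the data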
TIM10 inh = inhibits growth of TIM10 yeast strain; S. cerevisiae TIM10 strain growth, BacTiter-Glo luminescence, 24 h; inhibition, % at 10 µM; 330,000 compounds, 1.4% hits; AID 463195;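 active = inhibition of 40% or more at the single tested concentration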;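 also: wild-type TIM10 isogenic control strain grown at permissive 25 °C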
SKKanGAS inh = SKKanGAS growth inhibition. inhibition, % at 7.5 µM. 300,000 compounds, 1.3% hits. S. pyogenes SKKanGAS, kanamycin growth, BacTiter-Glo, 6 h;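 active = mean replicate score, as percent of positive control median, at least 50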;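 also: strain carries kanamycin resistance gene driven by streptokinase promoter and grows in 40 µg/ml kanamycin; loss of luminescence reflects streptokinase promoter inhibition or plain growth inhibition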
tim23-1 inh = inhibits growth of tim23-1 mutant yeast; inhibition, % at 20 µM; 330,000 compounds, 1.3% hits; S. cerevisiae tim23-1 growth, BacTiter-Glo luminescence, 24 h;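 active = growth inhibition of the mutant yeast at or above 50%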;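 also: temperature-sensitive mutant grown at 25 °C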
NLRP3 yeast inh = NALP3 inhibition in yeast; 330,000 compounds, 0.39% hits; inhibition, % at 10 µM; Yeast reconstituted NLRP3/ASC/caspase-1, beta-gal luminescence, 24 h;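 active = inhibition of 50% or more; inactive = inhibition below 50%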
tim10-1 confirm = confirmation of tim10-1 mutant yeast growth inhibitors; shares compounds with tim10-1 inh; S. cerevisiae tim10-1 ts strain growth, BacTiter-Glo, 24 h; inhibition, % at 20 µM; 7,400 compounds, 56% hits;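 active = inhibition of yeast growth at or above a set limit in either of two repeat tests at 20 µM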;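 also: tim10-1 mutant grown at permissive 25 °C to find synthetic lethal compounds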
Large screens that a line does not name were inactive (follow-up assays come after a bar, where shown).

CS(=O)(=O)c1ccccc1-c1nnc(NC(=O)c2ccc(S(=O)(=O)N3CCCC3)cc2)o1	none
COc1ccccc1N1CCN(C(=O)c2sc3nc(-c4ccccc4)cn3c2C)CC1	none
O=C(/C=C/c1ccco1)Nc1ccccc1N1CCCC1	tim10-1 inh 53 | tim10-1 confirm 46
S=C(NCC1CCCO1)N1CCN(c2nc(-c3ccccc3)cs2)CC1 (stereo not drawn)	tim10-1 inh 52.6 | tim10-1 confirm inactive
CN(C)c1cc(-c2ccc(Cl)cc2Cl)oc(=O)c1Cl	none
O=C(NCCC1=CCCCC1)C1CCCN(c2nc3ccccc3o2)C1 (stereo not drawn)	tim10-1 inh 49 | tim10-1 confirm 35
CCOc1ccc(N2C(=O)CC(NCCNc3ccc([N+](=O)[O-])cn3)C2=O)cc1 (stereo not drawn)	tim10-1 inh 53 | tim10-1 confirm 28
Cc1ccc(N2Cc3ccccc3C2=S)cc1	tim10-1 inh 41.6 | tim10-1 confirm inactive
C=CCNC(=S)N/N=C/c1ccc(N(CC)Cc2ccccc2)cc1	none
c1coc(C2Nc3cccc4cccc(c34)N2)c1	tim10-1 inh 41 (no result: PfHsp90 yeast 2) | tim10-1 confirm 35
CCCCCCCCCCOC(=O)Cn1c(COc2ccccc2C)[n+](C)c2ccccc21	tim10-1 inh 70, PfHsp90 yeast 2 inconclusive, SKKanGAS inh 83 | tim10-1 confirm inactive
CCC(C)c1ccc(NC(=O)C2CCCN(c3ncccn3)C2)cc1 (stereo not drawn)	tim10-1 inh 42 | tim10-1 confirm 41
Cc1cccn2c(=O)c3cc(C(=O)NC4CCCCC4)c(=N)n(Cc4ccc(F)cc4)c3nc12	tim10-1 inh 42 | tim10-1 confirm inactive
CC(=NNC(=S)N1CCCCC1)c1cccc(C)n1	none (no result: tim10-1 inh, TIM10 inh, SKKanGAS inh, tim23-1 inh, NLRP3 yeast inh)
CCOc1ccc(-n2cc(-c3ccccc3)c3c(=O)[nH]cnc32)cc1	tim10-1 inh 54.5 | tim10-1 confirm 39.6
CC1CCN(C(=O)c2ccc3c(Cl)c4c(nc3c2)CCCC4)CC1	tim10-1 inh 47 | tim10-1 confirm 40
CC(=O)NC(CC(=O)Oc1ccc(C)cc1Br)c1ccccc1 (stereo not drawn)	none
COc1ccc(-n2ncc3c(N4CCN(Cc5ccccc5)CC4)ncnc32)cc1	tim10-1 inh 46 | tim10-1 confirm inactive
N#C/C(=C\c1ccc(Sc2ccccc2)o1)c1nc2ccccc2[nH]1	none
Cc1c(C(=O)N2CCCCC2)c(S(=O)(=O)NCCc2ccc(S(N)(=O)=O)cc2)c(C)n1C	none
CC(=O)Nc1ccc(SCC(=O)Nc2cc(C(C)(C)C)nn2-c2ccccc2)cc1	none
Nc1cccnc1Sc1cccc(Cl)c1	tim10-1 inh 41.2 | tim10-1 confirm inactive
Cc1noc(C)c1CNCc1ccccc1	tim10-1 inh 42 | tim10-1 confirm inactive
CCn1c(SCc2cccc(C)c2)nnc1-c1ccccc1	tim10-1 inh 47 | tim10-1 confirm inactive
Cc1cc(C)c(C)c(S(=O)(=O)ON2C(=O)c3ccccc3C2=O)c1C	tim10-1 inh 59 | tim10-1 confirm 61
CCCCNC(=S)Nc1ccccc1Cc1ccccc1	tim10-1 inh 40.7 (no result: PfHsp90 yeast 2) | tim10-1 confirm inactive
O=C(COc1ccc(Cl)cc1)OCC(=O)N1CCCc2ccccc21	none
CCOc1ccccc1C=Nc1ccccc1C(=O)Nc1ccccc1	tim10-1 inh 46 | tim10-1 confirm inactive
COc1ccc(C(C)NC(=S)NC2CCCC2)cc1OC (stereo not drawn)	none
COc1cccc(N(CC(=O)NC2CCCC2)C(=O)CCC(=O)Nc2cc(C)on2)c1	none
COc1ccc(-c2cn3c(C)c(C(=O)N4CCc5ccccc5C4)sc3n2)cc1	tim10-1 inh 43 | tim10-1 confirm 37
Cc1csc(SCC(=O)Nc2ccc(Cl)cn2)n1	none
CCOC(=O)CC(NC(=O)Cn1nnc(-c2ccccc2Cl)n1)c1ccc(OC)cc1 (stereo not drawn)	none
N=C1S/C(=C\c2ccccc2F)C(=O)N1c1ccc(F)cc1	none (no result: PfHsp90 yeast 2)
COc1ccc(NC(=O)C2CCCN(c3ncccn3)C2)cc1 (stereo not drawn)	none
COc1ccc(CN2C(=O)[C@@H]3Cc4c([nH]c5ccccc45)C(C)(C)N3C2=O)cc1	tim10-1 inh 44.0 | tim10-1 confirm inactive
Cc1ccc(C)c(S(=O)(=O)N(C)C2CCS(=O)(=O)C2)c1 (stereo not drawn)	none
CCc1c(C(=O)NCc2ccccc2Cl)[nH]c(C)c1C(C)=O	tim10-1 inh 56 | tim10-1 confirm inactive
CCOC(=O)c1c(NC(=O)COC(=O)c2nc(Cl)ccc2Cl)sc2c1CCC2	none
CCOC(=O)C1NN=C(C(=O)c2ccccc2)C1c1ccc(Cl)cc1 (stereo not drawn)	tim10-1 inh 42.7 | tim10-1 confirm inactive
Cn1c2c(c(=O)n(C)c1=O)C(c1ccccc1OC(F)F)C1=C(CCCC1=O)N2 (stereo not drawn)	none
COCCNC(=O)Cn1cc(C(=O)c2ccco2)c2ccccc21	none
Cn1c(CNc2ccc(Cl)cc2)nnc1SCC#N	none
Cc1ccc(C(C)C)c(OCC(=O)Nn2c(=O)[nH]c3ccccc3c2=O)c1	none
NC(=O)c1sc2nc3c(c(-c4ccco4)c2c1N)CCC3	none
Cn1nc(C(F)(F)F)c(-c2ccc(Br)cc2)c1NC(=O)c1ccco1	tim10-1 inh 40.0 | tim10-1 confirm inactive
O=C(NC1CCCCCC1)c1cc(S(=O)(=O)N2CCCCC2)ccc1N1CCOCC1	none
Cc1cc(C(=O)CSc2nnc(-c3ccc(Cl)cc3)n2CC2CCCO2)c(C)n1C (stereo not drawn)	tim10-1 inh 50.0 | tim10-1 confirm 34.9
O=C(c1cc(C2CC2)nc2ccccc12)N1N=C(C(F)F)CC1(O)C(F)F (stereo not drawn)	none (no result: PfHsp90 yeast 2)
COc1ccc(-c2csc3nc[nH]c(=O)c23)cc1OC	none
COc1ccc(/C=C2\SC(=Nc3ccccc3)NC2=O)cc1	none (no result: PfHsp90 yeast 2)
Cc1ccc(NC(=O)CCN2CCC(C(N)=O)CC2)cc1	none
COc1ccccc1NC(=O)c1cc(C(=O)Nc2ccccc2OC)n(C)n1	none
O=C(Nc1ccc(NC(=O)c2ccncc2)cc1)c1ccncc1	none (no result: PfHsp90 yeast 2)
CCC(C(=O)Nc1nc(C)c(C(=O)OC)s1)c1ccccc1 (stereo not drawn)	tim10-1 inh 42.9 (no result: PfHsp90 yeast 2) | tim10-1 confirm 35.6
O=C(Cc1ccc(F)cc1)N/N=C/c1ccccn1	none
CC(C)(C)C(=O)NC(=S)Nc1ccc(Cc2ccncc2)cc1	tim10-1 inh 44.3 | tim10-1 confirm inactive
COc1ccc(C(=O)NCCCNC(=O)c2cnccn2)cc1	none
O=C(NCc1ccccc1)c1nc(S(=O)(=O)Cc2ccccc2)ncc1Cl	tim10-1 inh 52 | tim10-1 confirm inactive
CC(C)(C)OC(=O)C[C@@H]1C/C=C\C[C@H](CC(=O)N(CCO)Cc2ccccc2)C(=O)N[C@@H](Cc2c[nH]c3ccccc23)COC1=O	none (no result: SKKanGAS inh)
CCOC(=O)Nc1c(Cl)n(C)c(=O)n(C)c1=O	none
